Hit rate of the full screen: of about 340,000 compounds, about 240 (0.071%) were called active. This is one part of a sample in which actives are shown more often than they occur.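 Rule for the calls: active = activation above the mean of all tested compounds plus 3 SD, set per screening campaign (cut at about 17% in these data); inactive = the rest.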
Molecular target: Insulin-degrading enzyme (Homo sapiens) (UniProt P14735)
Experiment: human IDE activators in live cells, primary screen, fluorescence polarization, HEK cells, FAbeta-B substrate (AID 493087)
Conditions: FAbeta-B cleavage, at 5.96 µM, stronger effect = higher value, 0% vehicle, 100% cell-free pure enzyme wells

Insulin-degrading enzyme (Homo sapiens), sequence (P14735 whole entry, looked up): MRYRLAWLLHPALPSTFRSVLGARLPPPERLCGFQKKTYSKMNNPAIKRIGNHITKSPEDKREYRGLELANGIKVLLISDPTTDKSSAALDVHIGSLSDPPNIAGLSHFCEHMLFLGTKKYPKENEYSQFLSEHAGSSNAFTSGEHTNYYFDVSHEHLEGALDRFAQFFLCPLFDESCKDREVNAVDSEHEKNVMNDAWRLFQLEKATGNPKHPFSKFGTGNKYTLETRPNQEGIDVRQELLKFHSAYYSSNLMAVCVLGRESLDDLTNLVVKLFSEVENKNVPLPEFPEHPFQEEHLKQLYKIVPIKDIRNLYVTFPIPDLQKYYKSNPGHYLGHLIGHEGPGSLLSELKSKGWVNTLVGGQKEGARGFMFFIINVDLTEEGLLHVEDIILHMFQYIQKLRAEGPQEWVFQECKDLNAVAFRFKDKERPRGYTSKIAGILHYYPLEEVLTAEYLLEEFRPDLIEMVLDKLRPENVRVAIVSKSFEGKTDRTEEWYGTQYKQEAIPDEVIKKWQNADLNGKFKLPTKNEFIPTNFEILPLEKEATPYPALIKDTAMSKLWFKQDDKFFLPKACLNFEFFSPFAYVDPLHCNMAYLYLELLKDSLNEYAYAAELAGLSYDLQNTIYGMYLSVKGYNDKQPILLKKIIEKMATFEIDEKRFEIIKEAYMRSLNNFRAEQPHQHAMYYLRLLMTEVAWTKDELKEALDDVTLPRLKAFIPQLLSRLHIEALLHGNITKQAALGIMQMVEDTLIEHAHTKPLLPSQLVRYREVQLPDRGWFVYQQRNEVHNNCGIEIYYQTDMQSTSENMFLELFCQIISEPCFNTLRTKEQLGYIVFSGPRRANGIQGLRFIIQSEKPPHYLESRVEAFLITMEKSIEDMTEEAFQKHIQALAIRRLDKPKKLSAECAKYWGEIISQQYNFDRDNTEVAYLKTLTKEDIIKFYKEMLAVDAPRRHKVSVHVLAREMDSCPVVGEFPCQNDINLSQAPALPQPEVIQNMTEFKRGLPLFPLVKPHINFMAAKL

Question: Which activation does the source give for `C#CCOCCOCCOCCNc1nc(N2CCN(C(=O)Cn3cc(CCO)nn3)CC2)nc(N2CCN(C(=O)[C@H](CCCCN)n3cc(CCCC)nn3)CC2)n1` here?
Answer: 2.74% (inactive)

Question: `CCCCCCCCCCOC(=O)Cn1c(COc2ccc(C)cc2)[n+](C)c2ccccc21` was tested. Which activation did it give?
Answer: 21.7% (active)

Question: For `O=S(=O)(/C=C/c1ccccc1)NCCc1ccccn1`, which activation is on record?
Answer: 2.29% (inactive)

Question: `CCCCOc1ccc(NC(=O)CSCC(=O)OCC)cc1` was tested. Which activation did it give?
Answer: 0.69% (inactive)

Question: For `CC1=C/C(=N\OS(=O)(=O)c2ccccc2)C=CC1=O`, which activation is on record?
Answer: -10.8% (inactive)

Question: `Oc1ccc(-c2nc3ccccc3nc2-c2ccc(O)cc2O)c(O)c1` was tested. Which activation did it give?
Answer: 3.04% (inactive)

Question: Which activation does the source give for `O=C(CN1CCN(c2cccc(Cl)c2)CC1)Nc1ccc(S(=O)(=O)N2CCOCC2)cc1` here?
Answer: -1.02% (inactive)

Question: `Brc1ccccc1C1Nc2cccc3cccc(c23)N1` was tested. Which activation did it give?
Answer: 8.61% (inactive)

Question: Which activation does the source give for `Cc1ccc(COc2ccc(C(=O)NN)cc2)cc1` here?
Answer: -2.7% (inactive)

Question: How did the activation turn out when `CCOc1ccc(S(=O)(=O)N2CCCCCC2)c2ccccc12` was run?
Answer: 7.79% (inactive)

Question: How did the activation turn out when `CCOC(=O)C1CCCN(C(=O)c2ccc(CS(=O)(=O)c3ccc(Br)cc3)o2)C1` (stereo unspecified) was run?
Answer: -1.91% (inactive)

Question: How did the activation turn out when `O=S(=O)(Nc1ccc2ccccc2c1)N1CCCCC1` was run?
Answer: 1.85% (inactive)

Question: Which activation does the source give for `C#CCOCCOCCOCCNc1nc(N2CCN(C(=O)[C@H](CCCN=C(N)N)n3cc(C(N)[C@@H](C)CC)nn3)CC2)nc(N2CCN(C(=O)[C@H](CO)n3cc([C@@H](N)C(C)C)nn3)CC2)n1` (stereo partly specified) here?
Answer: -0.94% (inactive)

Question: For `CC(C)C(NC(=O)c1c(F)cccc1F)C(=O)NNC(=O)c1ccccc1` (stereo unspecified), which activation is on record?
Answer: 5.51% (inactive)

Question: With `O=C(Nc1ccccc1C(=O)N1CCCCC1)c1ccco1` as the molecule, how does the activation read?
Answer: 7.42% (inactive)

Question: How did the activation turn out when `C=CCNC(=S)/N=c1/ccccn1Cc1ccccc1` was run?
Answer: 4.17% (inactive)

Question: For `CC(C)(C)C1C/C(=C/c2ccco2)C(=O)/C(=C/c2ccco2)C1` (stereo unspecified), which activation is on record?
Answer: -0.63% (inactive)

Question: For `O=C(CCC(=O)N1CCN(S(=O)(=O)c2ccc(Cl)cc2)CC1)NCc1cccc(C(F)(F)F)c1`, which activation is on record?
Answer: 2.14% (inactive)

Question: How did the activation turn out when `COc1ccc(CCNC(=O)CCNS(=O)(=O)c2cc(Br)cnc2N)cc1OC` was run?
Answer: 3.78% (inactive)

Question: `Cn1c2c(c(=O)n(C)c1=O)[C@@H]1c3c(ccc4ccccc34)OC[C@@H]1CO2` was tested. Which activation did it give?
Answer: 9.31% (inactive)

Question: For `CCC(C)(C)NC(=O)CN(C(=O)C(=O)Nc1ccc2c(c1)OCCO2)C(C)(C)CC`, which activation is on record?
Answer: 4.63% (inactive)

Question: For `CC(=O)c1ccc(N2CCN(CC(O)c3ccccc3)CC2)cc1` (stereo unspecified), which activation is on record?
Answer: 3.22% (inactive)

Question: `O=C(N/C(=C\c1ccc(F)cc1)C(=O)N1CCCCCC1)c1ccccc1` was tested. Which activation did it give?
Answer: 5.73% (inactive)

Question: With `COc1ccc(-n2ncc3c2CC(C)(C)CC3NC(=O)CCc2c(C)nn(C)c2C)cc1` (stereo unspecified) as the molecule, how does the activation read?
Answer: 5.01% (inactive)

Question: `CN1CCC(=NNC(=O)CN(c2cccc(Cl)c2)S(C)(=O)=O)CC1` was tested. Which activation did it give?
Answer: 2.41% (inactive)

Question: Which activation does the source give for `O=C(CN1C(=O)NC(Cc2ccccc2)(Cc2ccccc2)C1=O)NCC1CCCCC1` here?
Answer: 2.02% (inactive)

Question: For `CCc1cc(=O)oc2cc(OCC(=O)N3CCCc4ccccc43)ccc12`, which activation is on record?
Answer: -2.67% (inactive)

Question: With `O=C(CN1C(=O)CC(c2ccccc2)=Nc2ccccc21)NC1CCCCC1` as the molecule, how does the activation read?
Answer: 1.38% (inactive)

Question: Which activation does the source give for `CC12CCCCC1=CC(=O)CC2` (stereo unspecified) here?
Answer: 3.28% (inactive)

Question: How did the activation turn out when `Cc1ccc(S(=O)(=O)N2CC(C)N(S(C)(=O)=O)C2)cc1` (stereo unspecified) was run?
Answer: 2.36% (inactive)

Question: Which activation does the source give for `COCC1CCN(C(=O)CCc2nnc(C3(c4ccc(Cl)cc4)CCC3)o2)C1` (stereo unspecified) here?
Answer: 0.92% (inactive)

Question: With `CCC(Cc1ccccc1)NS(=O)(=O)c1ccc2c(c1)NC(=O)CS2` (stereo unspecified) as the molecule, how does the activation read?
Answer: 4.18% (inactive)

Question: How did the activation turn out when `O=C(NCCCN1CCOCC1)c1ccc2c(c1)N(Cc1cccc(F)c1)C(=O)c1ccccc1S2` was run?
Answer: 0.8% (inactive)

Question: With `CN1CCN(CCCNC(=O)c2ccc(/C=C3\Oc4ccccc4N(Cc4ccc(Cl)cc4)C3=O)cc2)CC1` as the molecule, how does the activation read?
Answer: -0.17% (inactive)

Question: Which activation does the source give for `CCN1CCN(CCNC(=O)c2ccc(/C=C3/Sc4ccccc4N(Cc4cccc(C)c4)C3=O)cc2)CC1` here?
Answer: 24.8% (active)

Question: `CCC1CCCCN1C(=S)Nc1ccc(C(C)=O)cc1` (stereo unspecified) was tested. Which activation did it give?
Answer: 1.79% (inactive)

Question: How did the activation turn out when `CCOC(=O)c1cc2c(=O)n3ccccc3nc2n(CC(C)C)c1=NC(=O)c1c(-c2c(F)cccc2Cl)noc1C` was run?
Answer: 1.41% (inactive)

Question: How did the activation turn out when `CC1(C)CC(N2CCN(C(c3ccccc3)c3ccccc3)CC2)=CC(=[N+]2CCCCC2)C1` was run?
Answer: 0.04% (inactive)

Question: With `Oc1c(CN2CCOCC2)ccc(CN2CCOCC2)c1O` as the molecule, how does the activation read?
Answer: -3.83% (inactive)

Question: How did the activation turn out when `c1ccc2c(c1)CCc1snnc1-2` was run?
Answer: 2.79% (inactive)

Question: Which activation does the source give for `NC1=NOC(=O)C1C1CCCCC1` (stereo unspecified) here?
Answer: 5.24% (inactive)

Question: Which activation does the source give for `COC(=O)Nc1ccc(S(=O)(=O)N(C)CC(F)(F)C(F)F)cc1` here?
Answer: 3.58% (inactive)

Question: `Brc1ccc(/C=N/N2CCN(C3c4ccccc4-c4ccccc43)CC2)s1` was tested. Which activation did it give?
Answer: -7.03% (inactive)

Question: Which activation does the source give for `CCc1ccc(C(=O)NNC(=O)C2CCN(c3ncnc4sc(C)c(C)c34)CC2)cc1` here?
Answer: -11.5% (inactive)

Question: `COc1ccc(C(=O)NCCn2nc(C)cc2C)cc1OC1CCN(C(C)=O)CC1` was tested. Which activation did it give?
Answer: 1.62% (inactive)

Question: `O=c1nc(N2CCOCC2)nc2n1CCO2` was tested. Which activation did it give?
Answer: -0.31% (inactive)

Question: How did the activation turn out when `Cc1ccc(S(=O)(=O)/N=C(\CN2CCOCC2)N2CCOCC2)cc1` was run?
Answer: -5.66% (inactive)

Question: With `COc1cc2[nH]c(O)c(C=O)c2cc1OC` as the molecule, how does the activation read?
Answer: -5.21% (inactive)

Question: For `Cc1ccc(O)c(NC(=S)NC(=O)COc2ccc(Br)cc2)c1`, which activation is on record?
Answer: 18.1% (active)

Question: How did the activation turn out when `COc1ccc(C(=O)Nc2cc(C)ccc2NC(=O)COc2ccccc2)cc1` was run?
Answer: 0.16% (inactive)

Question: With `CCS(=O)(=O)c1ccc(O)c(NC(=O)COc2ccc(Cl)cc2)c1` as the molecule, how does the activation read?
Answer: 0.73% (inactive)

Question: Which activation does the source give for `Cc1cc(C)n2nc(C(=O)Nc3cccc(S(=O)(=O)N4CCOCC4)c3)nc2n1` here?
Answer: 1.61% (inactive)

Question: With `COc1ccc([C@H]2CC(=O)C=C(/C=C/c3ccc(Cl)cc3)C2)cc1` as the molecule, how does the activation read?
Answer: 3.83% (inactive)

Question: With `COCc1cc(C)n(CC(=O)NCC2CCCO2)c(=O)c1C#N` (stereo unspecified) as the molecule, how does the activation read?
Answer: -1.81% (inactive)

Question: Which activation does the source give for `COc1ccc(CCNC(=O)COC(=O)C2CC2C)cc1` (stereo unspecified) here?
Answer: 3.39% (inactive)

Question: `O=C(CCCCCCCC(=O)N1CCCCC1)N1CCCCC1` was tested. Which activation did it give?
Answer: -0.9% (inactive)

Reference: PubChem BioAssay AID493087 (The Scripps Research Institute Molecular Screening Center, 2011)
